From PubChem BioAssay (EPA / NIEHS) come the findings set out here.

Where “and” joins values, the source holds several entries; their conditions need not be identical. Equal values may be shown once. Results filed as inconclusive are left out. The source holds several records for some structures; these can differ, active in one and inactive in another. Calls of active or inactive are those of the source. The calls were made as follows, unless noted: active = hit-call score of the fitted dose curve at least 0.9, where 1 is the maximum; inconclusive = response in the unintended direction; inactive = score below 0.9.

The nature of test [1]: BSK_4H_Eotaxin3: BioMAP Diversity Plus: 4H Assay for Eotaxin 3 Biomarker Activity (AID 2283000; active = hit-call score of the fitted dose curve at least 0.9, where 1 is the maximum; inactive = score below 0.9;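 as to outcome: CCL26 protein level quantified by ELISA in parallel with SRB cytotoxicity check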). Particulars: primary human endothelial cells (HUVEC); actives raise or lower the signal. In outline:
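Endothelial primary cells (human umbilical vein) exposed to compound for 24 h. ELISA detection of Eotaxin-3.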

Test [2] addresses human Peroxisome Proliferator-activated Receptor delta (PPARd), PPARD (gene 5467) (UniProt Q03181). The experiment in a line: ATG_PPARd_TRANS: Attagene TRANS-FACTORIAL HepG2 Assay for human Peroxisome Proliferator-activated Receptor delta (PPARd) (AID 2283002). In outline:
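Read-out is induced reporter mRNA, quantified by RT-PCR with fluorescent labelling and capillary electrophoresis after 24 h dosing. Cells are HepG2 transiently carrying multiple GAL4-UAS reporter units driven by exogenous NR-GAL4 chimeras; DMSO serves as baseline.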

Read-out in test [3]: Intercellular Adhesion Molecule 1 (ICAM1), ICAM1 (gene 3383)
The experiment in a line: BSK_3C_ICAM1: BioMAP Diversity Plus: 3C Assay for Intercellular Adhesion Molecule 1 (ICAM1) Biomarker Activity (AID 2283003; active = hit-call score of the fitted dose curve at least 0.9, where 1 is the maximum; inactive = score below 0.9). The conditions noted are these: primary human endothelial cells (HUVEC); actives raise or lower the signal. In a few lines:
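Using DMSO as baseline, bidirectional curve fitting was applied to ICAM-1 ELISA signals from HUVEC in the 3C system, measured 24 h after compound addition.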

For test [4], the target named is human Retinoic Acid Receptor beta (RARb), RARB (gene 5915) (UniProt P10826). The experiment in a line: ATG_RARb_TRANS: Attagene TRANS-FACTORIAL HepG2 Assay for human Retinoic Acid Receptor beta (AID 2283004). In a few lines:
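HepG2, transient MRTU transfection, NR–Gal4 chimera, 24 h treatment; RT-PCR plus CE fluorescence detection of reporter mRNA; gain of signal vs DMSO.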

The target of test [5] is Retinoic acid receptor alpha (Homo sapiens) (UniProt P10276). Nature of the test: ATG_RARa_TRANS: Attagene TRANS-FACTORIAL HepG2 Assay for human Retinoic Acid Receptor alpha (RARa) (AID 2283005). In a few lines:
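Reporter transcripts, measured by RT-PCR with fluorescent labeling and capillary electrophoresis after 24 h dosing, reflect activity of an exogenous human RARa–GAL4 fusion in transiently transfected HepG2. Fitted for increase relative to DMSO.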

Test [6] can be described thus: BSK_3C_Proliferation: Cell Proliferation Assessment in the BioMAP Diversity Plus: 3C Assay (AID 2283006; active = hit-call score of the fitted dose curve at least 0.9, where 1 is the maximum; inactive = score below 0.9;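 as to AC50: potency may reflect either rise or fall in cell number versus DMSO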). The conditions noted are these: primary human endothelial cells (HUVEC). In outline: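 Measured here: sulforhodamine B (0.1%) staining of TCA-fixed sub-confluent umbilical vein endothelial cultures 48 h post-dosing, absorbance 560 nm. DMSO served as negative control and baseline; both signal gain and loss were modelled.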

Test [7] has as its target Peroxisome proliferator-activated receptor gamma (Homo sapiens) (UniProt P37231). The experiment in a line: ATG_PPARg_TRANS: Attagene TRANS-FACTORIAL HepG2 Assay for human Peroxisome Proliferator-activated Receptor-gamma (PPARg) (AID 2283007). In outline:
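A TRANS-format multiplexed reporter assay measures activity of an exogenous chimeric NR-Gal4 protein in HepG2 cells. After 24 h of chemical exposure, reporter transcripts are amplified, fluorescently labelled and sized by capillary electrophoresis, with gain of signal scored against DMSO.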

For test [8], the target named is Nuclear receptor subfamily 1 group I member 2 (Homo sapiens) (UniProt O75469). Nature of the test: ATG_PXR_TRANS: Attagene TRANS-FACTORIAL HepG2 Assay for human Pregnane X Receptor (PXR) (AID 2283008). In outline: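 Transactivation by exogenous PXR–GAL4 fusion measured as reporter transcript induction after 24 h compound treatment of transfected human HepG2 cells. Read-out via RT-PCR and capillary electrophoresis of labelled fragments, fitted upward relative to DMSO.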

Test [9] concerns the target human RAR-related Orphan Receptor gamma (RORg), RORC (gene 6097) (UniProt P51449). The experiment in a line: ATG_RORg_TRANS: Attagene TRANS-FACTORIAL HepG2 Assay for human RAR-related Orphan Receptor gamma (RORg) (AID 2283011). In a few lines: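 Activity is scored as increase in GAL4-UAS reporter mRNA over DMSO, detected by fluorescent RT-PCR and capillary electrophoresis in HepG2 cells transiently expressing a RORg-Gal4 chimera, 24 h after dosing.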

Test [10] concerns the target Retinoic acid receptor RXR-alpha (Homo sapiens) (UniProt P19793). The experiment in a line: ATG_RXRa_TRANS: Attagene TRANS-FACTORIAL HepG2 Assay for human Retinoid X Receptor alpha (RXRa) (AID 2283012). In a few lines: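 Chimeric NR-GAL4 trans-activation in HepG2, 24 h treatment; reporter transcripts quantified by fluorescence on capillary electrophoresis, analysed for upward change from DMSO.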

Test [11] has as its target human Retinoid X Receptor beta (RXRb), RXRB (gene 6257) (UniProt P28702). Nature of the test: ATG_RXRb_TRANS: Attagene TRANS-FACTORIAL HepG2 Assay for human Retinoid X Receptor beta (RXRb) (AID 2283013). In a few lines: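 After a 24 h incubation with test chemical, transfected HepG2 cells carrying NR-Gal4 fusions and GAL4-UAS reporter transcription units yield RNA whose reporter cDNA is FAM-labelled, HpaI-cut and sized by capillary electrophoresis; increases over DMSO are scored.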

In test [12] the target is human Thyroid Receptor alpha (THRa1), THRA (gene 7067) (UniProt P10827). Nature of the test: ATG_THRa1_TRANS: Attagene TRANS-FACTORIAL HepG2 Assay for human Thyroid Receptor alpha (THRa1) (AID 2283014). In a few lines: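 First, HepG2 cells receive multiple GAL4-UAS reporter units and the chimeric receptor. They are then dosed for 24 h, after which RNA is reverse-transcribed, amplified, labelled, HpaI-cut and sized by capillary electrophoresis; gain relative to DMSO is scored.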

Read-out in test [13]: Interleukin-1 alpha (IL1a), IL1A (gene 3552)
Nature of the test: BSK_BE3C_IL1a: BioMAP Diversity Plus: BE3C Assay for Interleukin-1 alpha (IL1a) Biomarker Activity (AID 2283016; active = hit-call score of the fitted dose curve at least 0.9, where 1 is the maximum; inactive = score below 0.9). Particulars: primary human bronchial epithelial cells; actives raise or lower the signal. In a few lines:
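Measured in human lung primary bronchial epithelial cells: IL-1a by ELISA at 24 h after dosing, with bidirectional fitting against DMSO.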

Read-out in test [14]: Monocyte Chemoattractant Protein-1 (MCP1), CCL2 (gene 6347)
Nature of the test: BSK_4H_MCP1: BioMAP Diversity Plus: 4H Assay for Monocyte Chemoattractant Protein-1 (MCP1) Biomarker Activity (AID 2283018; active = hit-call score of the fitted dose curve at least 0.9, where 1 is the maximum; inactive = score below 0.9). The conditions noted are these: primary human endothelial cells (HUVEC); actives raise or lower the signal. In outline: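 Primary human umbilical vein endothelium is exposed to chemical for 24 h before MCP-1 is assayed by ELISA. Concentration-response fitted bidirectionally relative to DMSO.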

Read-out in test [15]: Human Leukocyte Antigen - DR isotype (HLADR), HLA-DRA (gene 3122)
The experiment in a line: BSK_3C_HLADR: BioMAP Diversity Plus: 3C Assay for Human Leukocyte Antigen - DR isotype (HLADR) Biomarker Activity (AID 2283019; active = hit-call score of the fitted dose curve at least 0.9, where 1 is the maximum; inactive = score below 0.9;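 as to outcome: ELISA of cell-surface HLA-DR on HUVEC 24 h after dosing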). The conditions noted are these: primary human endothelial cells (HUVEC); actives raise or lower the signal. In outline:
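Endothelial cells from human umbilical vein are treated with test chemical; after 24 h, HLA-DR levels are measured by ELISA. Data are fitted in both directions using DMSO as the baseline.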

Read-out in test [16]: Interleukin-8 (IL8), CXCL8 (gene 3576)
The experiment in a line: BSK_3C_IL8: BioMAP Diversity Plus: 3C Assay for Interleukin-8 (IL8) Biomarker Activity (AID 2283020; active = hit-call score of the fitted dose curve at least 0.9, where 1 is the maximum; inactive = score below 0.9). The conditions noted are these: primary human endothelial cells (HUVEC); actives raise or lower the signal. In outline:
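Using DMSO-treated wells as the baseline, bidirectional curve fitting was applied to ELISA-measured IL-8 from human umbilical vein endothelial cultures sampled 24 h after compound addition.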

Read-out in test [17]: Monokine induced gamma interferon (MIG), CXCL9 (gene 4283)
Nature of the test: BSK_3C_MIG: BioMAP Diversity Plus: 3C Assay for Monokine induced gamma interferon (MIG) Biomarker Activity (AID 2283021; active = hit-call score of the fitted dose curve at least 0.9, where 1 is the maximum; inactive = score below 0.9;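 as to AC50: MIG protein level measured by immunoassay in the treated endothelial cultures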). Particulars: primary human endothelial cells (HUVEC); actives raise or lower the signal. In outline: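 ELISA-measured MIG in dosed HUVEC 3C cultures at 24 h, analysed by bidirectional fitting with DMSO defining baseline activity.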

The target in test [18] is human Peroxisome Proliferator-activated Receptor alpha (PPARa), PPARA (gene 5465) (UniProt Q07869). Nature of the test: ATG_PPARa_TRANS: Attagene TRANS-FACTORIAL HepG2 Assay for human Peroxisome Proliferator-activated Receptor alpha (PPARa) (AID 2283001). In outline: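 Transfected HepG2 cells treated with test chemical for 24 h. RNA isolated, reverse-transcribed with oligo(dT), PCR-amplified, FAM-labelled and HpaI-digested. Fragments sized by capillary electrophoresis; gain-of-signal fit relative to DMSO.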

Read-out in test [19]: E-selectin (Homo sapiens) (UniProt P16581)
The experiment in a line: BSK_3C_Eselectin: BioMAP Diversity Plus: 3C Assay for Eselectin Biomarker Activity (AID 2283015; active = hit-call score of the fitted dose curve at least 0.9, where 1 is the maximum; inactive = score below 0.9;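 as to outcome: cell surface E-selectin protein quantified by ELISA 24 h after dosing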). The conditions noted are these: primary human endothelial cells (HUVEC); actives raise or lower the signal. In a few lines:
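Human vascular endothelium from umbilical vein is exposed to test chemicals for 24 h. E-selectin levels are read by ELISA and compared with DMSO controls.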

Read-out in test [20]: Monocyte Chemoattractant Protein-1 (MCP1), CCL2 (gene 6347)
The experiment in a line: BSK_3C_MCP1: BioMAP Diversity Plus: 3C Assay for Monocyte Chemoattractant Protein-1 (MCP1) Biomarker Activity (AID 2283017; active = hit-call score of the fitted dose curve at least 0.9, where 1 is the maximum; inactive = score below 0.9). The conditions noted are these: primary human endothelial cells (HUVEC); actives raise or lower the signal. In a few lines: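 Endothelial cells from human umbilical vein are dosed with chemical, cultured 24 h, then assayed for MCP-1 by ELISA; both increases and decreases are modelled against DMSO controls.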

Chain of Retinoic acid receptor RXR-alpha (Homo sapiens) (P19793 whole entry, looked up, the tested form may be a part): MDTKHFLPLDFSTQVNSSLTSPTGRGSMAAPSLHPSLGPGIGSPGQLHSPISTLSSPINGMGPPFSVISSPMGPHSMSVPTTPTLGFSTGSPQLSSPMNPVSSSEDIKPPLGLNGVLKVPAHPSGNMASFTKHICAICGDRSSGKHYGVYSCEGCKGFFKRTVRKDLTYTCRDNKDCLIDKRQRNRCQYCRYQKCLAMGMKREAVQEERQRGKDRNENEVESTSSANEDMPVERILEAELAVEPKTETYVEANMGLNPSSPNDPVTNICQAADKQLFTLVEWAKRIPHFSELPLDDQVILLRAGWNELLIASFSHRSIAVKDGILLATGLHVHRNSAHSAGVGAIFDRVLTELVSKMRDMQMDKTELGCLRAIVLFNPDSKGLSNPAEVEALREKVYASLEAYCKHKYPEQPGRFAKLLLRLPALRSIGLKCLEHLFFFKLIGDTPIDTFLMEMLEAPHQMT
Chain of Peroxisome proliferator-activated receptor gamma (Homo sapiens) (P37231 whole entry, looked up, the tested form may be a part): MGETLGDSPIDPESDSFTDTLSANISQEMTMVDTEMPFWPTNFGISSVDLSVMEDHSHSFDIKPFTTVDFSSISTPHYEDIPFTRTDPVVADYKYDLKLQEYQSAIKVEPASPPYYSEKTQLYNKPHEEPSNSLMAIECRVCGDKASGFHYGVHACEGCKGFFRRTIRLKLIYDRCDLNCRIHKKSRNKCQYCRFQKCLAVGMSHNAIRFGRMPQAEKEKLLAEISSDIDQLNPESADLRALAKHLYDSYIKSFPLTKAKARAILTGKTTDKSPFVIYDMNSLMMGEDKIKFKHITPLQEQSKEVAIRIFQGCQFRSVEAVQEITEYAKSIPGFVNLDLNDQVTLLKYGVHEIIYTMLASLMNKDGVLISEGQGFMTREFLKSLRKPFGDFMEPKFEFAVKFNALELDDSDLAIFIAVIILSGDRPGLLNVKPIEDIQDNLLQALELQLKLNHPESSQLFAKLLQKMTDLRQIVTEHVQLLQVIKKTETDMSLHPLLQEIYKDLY
Chain of E-selectin (Homo sapiens) (P16581 whole entry, looked up): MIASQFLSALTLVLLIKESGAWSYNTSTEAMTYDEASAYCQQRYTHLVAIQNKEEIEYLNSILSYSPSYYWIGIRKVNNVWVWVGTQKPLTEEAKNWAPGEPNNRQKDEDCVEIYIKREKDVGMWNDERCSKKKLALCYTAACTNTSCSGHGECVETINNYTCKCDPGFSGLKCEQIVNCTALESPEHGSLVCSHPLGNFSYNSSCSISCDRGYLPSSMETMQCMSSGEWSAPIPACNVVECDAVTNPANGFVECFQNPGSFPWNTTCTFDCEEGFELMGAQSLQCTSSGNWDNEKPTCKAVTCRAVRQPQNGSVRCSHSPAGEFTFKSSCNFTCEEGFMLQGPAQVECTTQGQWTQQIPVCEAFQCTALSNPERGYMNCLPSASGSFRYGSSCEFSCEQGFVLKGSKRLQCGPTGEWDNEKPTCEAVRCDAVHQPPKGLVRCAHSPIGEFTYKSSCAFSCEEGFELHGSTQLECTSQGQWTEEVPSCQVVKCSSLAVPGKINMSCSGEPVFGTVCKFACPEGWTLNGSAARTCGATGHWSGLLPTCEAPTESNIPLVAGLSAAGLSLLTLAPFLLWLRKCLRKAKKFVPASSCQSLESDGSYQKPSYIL
Chain of Retinoic acid receptor alpha (Homo sapiens) (P10276 whole entry, looked up, the tested form may be a part): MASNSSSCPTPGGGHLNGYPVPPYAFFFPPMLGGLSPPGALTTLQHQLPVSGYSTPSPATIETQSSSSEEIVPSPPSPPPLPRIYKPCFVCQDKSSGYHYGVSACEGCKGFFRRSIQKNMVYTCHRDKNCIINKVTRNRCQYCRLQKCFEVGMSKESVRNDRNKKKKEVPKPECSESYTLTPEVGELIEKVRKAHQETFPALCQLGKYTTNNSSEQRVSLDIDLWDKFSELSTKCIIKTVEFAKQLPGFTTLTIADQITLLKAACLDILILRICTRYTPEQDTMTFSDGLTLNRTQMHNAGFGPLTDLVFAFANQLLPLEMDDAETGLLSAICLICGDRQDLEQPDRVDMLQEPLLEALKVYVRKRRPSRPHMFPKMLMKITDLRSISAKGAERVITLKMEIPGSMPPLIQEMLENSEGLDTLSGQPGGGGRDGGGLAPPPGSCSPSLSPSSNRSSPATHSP
Chain of human RAR-related Orphan Receptor gamma (RORg), RORC (gene 6097) (P51449 whole entry, looked up, the tested form may be a part): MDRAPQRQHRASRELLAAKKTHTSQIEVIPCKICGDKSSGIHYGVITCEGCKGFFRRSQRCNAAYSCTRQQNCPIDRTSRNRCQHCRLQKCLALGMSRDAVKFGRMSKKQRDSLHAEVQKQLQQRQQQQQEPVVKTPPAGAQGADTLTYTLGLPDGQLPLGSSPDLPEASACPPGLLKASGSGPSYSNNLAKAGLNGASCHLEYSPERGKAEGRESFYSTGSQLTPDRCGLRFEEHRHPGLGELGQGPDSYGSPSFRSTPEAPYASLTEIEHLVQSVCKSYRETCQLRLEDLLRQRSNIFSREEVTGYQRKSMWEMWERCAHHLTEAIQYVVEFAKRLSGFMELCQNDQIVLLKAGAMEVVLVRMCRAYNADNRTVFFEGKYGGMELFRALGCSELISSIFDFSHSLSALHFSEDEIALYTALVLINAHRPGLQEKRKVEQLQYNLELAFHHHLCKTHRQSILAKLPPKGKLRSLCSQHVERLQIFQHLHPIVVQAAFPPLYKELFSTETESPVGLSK
Chain of human Retinoid X Receptor beta (RXRb), RXRB (gene 6257) (P28702 whole entry, looked up, the tested form may be a part): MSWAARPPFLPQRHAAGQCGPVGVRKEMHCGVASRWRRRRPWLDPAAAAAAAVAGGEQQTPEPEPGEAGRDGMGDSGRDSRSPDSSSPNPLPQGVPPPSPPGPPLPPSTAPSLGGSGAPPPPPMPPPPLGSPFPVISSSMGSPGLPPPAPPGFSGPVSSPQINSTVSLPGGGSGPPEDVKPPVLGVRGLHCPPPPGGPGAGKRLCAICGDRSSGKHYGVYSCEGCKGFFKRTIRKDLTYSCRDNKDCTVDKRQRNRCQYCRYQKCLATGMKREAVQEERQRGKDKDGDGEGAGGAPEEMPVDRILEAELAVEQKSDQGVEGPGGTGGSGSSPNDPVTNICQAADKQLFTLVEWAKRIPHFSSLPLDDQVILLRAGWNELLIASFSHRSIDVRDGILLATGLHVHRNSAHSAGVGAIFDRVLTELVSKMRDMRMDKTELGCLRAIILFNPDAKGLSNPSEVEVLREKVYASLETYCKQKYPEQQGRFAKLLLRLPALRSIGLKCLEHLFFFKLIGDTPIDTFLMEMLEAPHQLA
Chain of human Retinoic Acid Receptor beta (RARb), RARB (gene 5915) (P10826 whole entry, looked up, the tested form may be a part): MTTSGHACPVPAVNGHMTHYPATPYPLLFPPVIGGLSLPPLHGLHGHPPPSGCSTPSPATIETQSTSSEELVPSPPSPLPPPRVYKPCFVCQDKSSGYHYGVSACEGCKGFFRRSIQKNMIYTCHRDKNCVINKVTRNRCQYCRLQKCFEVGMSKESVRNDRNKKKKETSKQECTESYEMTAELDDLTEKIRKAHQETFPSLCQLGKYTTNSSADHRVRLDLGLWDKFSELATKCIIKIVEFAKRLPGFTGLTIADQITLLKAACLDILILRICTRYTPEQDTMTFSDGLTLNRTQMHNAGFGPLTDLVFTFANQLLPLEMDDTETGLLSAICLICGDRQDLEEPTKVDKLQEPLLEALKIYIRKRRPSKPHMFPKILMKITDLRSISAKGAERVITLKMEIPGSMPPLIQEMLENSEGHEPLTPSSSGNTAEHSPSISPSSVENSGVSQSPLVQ
Chain of human Peroxisome Proliferator-activated Receptor delta (PPARd), PPARD (gene 5467) (Q03181 whole entry, looked up, the tested form may be a part): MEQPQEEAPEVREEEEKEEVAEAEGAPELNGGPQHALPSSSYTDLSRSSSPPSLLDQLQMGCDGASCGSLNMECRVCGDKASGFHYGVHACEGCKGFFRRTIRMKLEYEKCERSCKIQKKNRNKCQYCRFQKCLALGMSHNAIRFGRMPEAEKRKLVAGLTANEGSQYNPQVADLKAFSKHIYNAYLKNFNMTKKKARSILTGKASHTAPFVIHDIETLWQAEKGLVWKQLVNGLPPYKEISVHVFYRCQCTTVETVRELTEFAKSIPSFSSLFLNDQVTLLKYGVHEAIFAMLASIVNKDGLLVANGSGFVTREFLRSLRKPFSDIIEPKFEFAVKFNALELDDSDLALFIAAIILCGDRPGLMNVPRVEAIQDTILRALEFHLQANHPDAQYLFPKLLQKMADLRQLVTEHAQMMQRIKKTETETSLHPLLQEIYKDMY
Chain of Nuclear receptor subfamily 1 group I member 2 (Homo sapiens) (O75469 whole entry, looked up, the tested form may be a part): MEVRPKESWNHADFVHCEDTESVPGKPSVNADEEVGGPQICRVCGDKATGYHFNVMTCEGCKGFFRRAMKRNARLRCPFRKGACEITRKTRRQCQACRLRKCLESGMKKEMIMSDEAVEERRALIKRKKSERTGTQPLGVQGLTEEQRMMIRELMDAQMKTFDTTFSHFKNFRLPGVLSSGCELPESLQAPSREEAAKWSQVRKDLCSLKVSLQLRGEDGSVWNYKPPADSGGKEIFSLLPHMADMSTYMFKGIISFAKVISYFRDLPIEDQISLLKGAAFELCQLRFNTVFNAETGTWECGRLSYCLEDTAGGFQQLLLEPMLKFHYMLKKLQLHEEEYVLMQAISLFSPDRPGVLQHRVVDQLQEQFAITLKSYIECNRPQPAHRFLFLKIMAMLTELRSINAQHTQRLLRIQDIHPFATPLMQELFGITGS
Chain of human Thyroid Receptor alpha (THRa1), THRA (gene 7067) (P10827 whole entry, looked up, the tested form may be a part): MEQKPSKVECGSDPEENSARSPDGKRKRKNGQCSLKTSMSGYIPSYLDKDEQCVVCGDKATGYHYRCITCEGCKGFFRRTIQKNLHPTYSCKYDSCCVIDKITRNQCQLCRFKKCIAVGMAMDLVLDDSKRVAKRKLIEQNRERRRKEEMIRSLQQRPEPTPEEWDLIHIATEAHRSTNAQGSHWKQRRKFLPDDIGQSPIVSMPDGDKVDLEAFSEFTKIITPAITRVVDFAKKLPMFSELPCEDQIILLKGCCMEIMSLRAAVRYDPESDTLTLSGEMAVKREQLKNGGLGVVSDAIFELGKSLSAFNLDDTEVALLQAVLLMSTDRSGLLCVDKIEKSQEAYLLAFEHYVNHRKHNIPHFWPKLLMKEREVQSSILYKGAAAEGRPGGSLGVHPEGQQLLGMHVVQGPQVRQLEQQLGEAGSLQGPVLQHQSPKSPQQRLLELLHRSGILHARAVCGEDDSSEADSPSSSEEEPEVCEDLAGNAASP

Broadly, the AC50 is the concentration giving half of the maximal activity seen. Take `C[C@]12CCC(=O)C=C1CC[C@@H]1[C@@H]2CC[C@]2(C)C(=O)CC[C@@H]12`: the result in test [1], in test [2], in test [3], in [4], in test [5] and in test [6] was inactive. Further, the compound was called inactive in test [7], in test [8], in test [9], in test [10], in test [11] and in test [12]. Also, the result in test [13], in test [14], in [15], in test [16] and in test [17] was inactive. For the same compound, the AC50 in test [8] is 7.27 µM (active) and 26.8 µM (active).

With `N#Cc1ccc(N(CC(N)=O)CC(F)(F)F)cc1C(F)(F)F`, the outcome in test [1], in test [3], in test [4], in test [6], in [7] and in test [8] was inactive. Further, the result in test [9], in test [10], in [13], in test [14], in test [16] and in [17] was inactive.

Regarding `CCSC(=O)N(CC)C1CCCCC1`, the outcome in test [1], in [3], in test [6], in test [7], in [8] and in test [11] was inactive. Further, the result in test [13], in test [14], in test [15], in test [16] and in test [17] was inactive.

As for `O=C(N[C@H]1CN2CCC1CC2)c1cc2ccoc2cn1`, the outcome in test [1], in [18], in test [3], in test [6], in [8] and in [11] was inactive. The result in test [19], in [13], in test [14], in [15], in test [16] and in test [17] was inactive.

For `c1cc2ccc3cccc4ccc(c1)c2c34`, the result in [1], in test [2], in test [3], in test [4], in test [5] and in test [6] was inactive. Besides, the outcome in test [7], in [8], in test [10], in test [12], in test [13] and in test [20] was inactive. The outcome in test [14], in test [16] and in test [17] was inactive. Further, the AC50 in test [11] is 41.4 µM (active).

Take `ClC1=C(Cl)[C@]2(Cl)[C@@H]3[C@@H](Cl)[C@H]4O[C@H]4[C@@H]3C1(Cl)C2(Cl)Cl`: the outcome in test [1], in [2], in test [3], in test [5], in test [10] and in [11] was inactive. Also, the result in test [19], in [13], in test [14], in [16] and in [17] was inactive. In addition, the AC50 in test [6] is 11.2 µM (active); in test [8] it was 4.39 µM (active).

`CCC(=O)O[C@H]1CC[C@H]2[C@@H]3CCC4=CC(=O)CC[C@]4(C)[C@H]3CC[C@]12C`: the AC50 in [1] was 36 µM (active); in test [3], 35.8 µM (active); in [6], 23 µM (active); in test [8] it was 27.8 µM (active); in [19], 32.6 µM (active); in [14], 31.8 µM (active). Besides, the AC50 in [15] was 33.9 µM (active); in [16], 27.3 µM (active); in test [17] it was 38.8 µM (active). The outcome in test [2], in [4], in test [5], in test [7], in [8] and in test [9] was inactive. Also, the call in [10], in test [11], in test [12] and in test [13] was inactive.
